We go through 19 compounds from PubChem BioAssay (NCATS).

Molecules are shown by their SMILES. Values without a mark were called inactive. Inconclusive results are not listed. Entries that show only a call come without a potency. Activity calls are given as the source filed them. Calls follow the shape of the dose curve; as a rule, active = well fitted curve in the direction sought with a large enough effect; inconclusive = small, poorly fitted or top-dose-only effect, or another doubt; inactive = no such curve, though single readings can be large; an effect the other way counts as inactive or inconclusive.

For assay [1], the target named is Cytochrome P450 2D6 (Homo sapiens) (UniProt P10635). Nature of the assay: qHTS for inhibitors of CYP2D6 against the NCATS DSHEA and TCM libraries (AID 1919972). The source says: Assay Development and Screening Technology Laboratory (ADST)
National Center for Advancing Translational Sciences (NCATS), Rockville, MD
National Institute of Health (NIH), Bethesda, Maryland
Dietary Supplements and Natural Products have minor oversight of their safety and efficacy. We assembled a collection of Dietary Supplements and Natural Products (DSNP) as well as Traditional Chinese Medicinal (TCM) Plant extracts, which were screened against an in vitro panel of assays, including a liver cytochrome p450 enzyme panel, CAR/PXR signaling pathways, and P-gp transporter assays, to assess their activity. This pipeline facilitated the interrogation of Natural Product-Drug Interaction (NaPDI) through prominent metabolizing pathways. In addition, we compared the activity profiles of the DSNP/TCM substances with those of an approved drug collection. Many of the approved drugs have well-annotated mechanisms of action (MOA) while the MOAs for most of the DSNP and TCM samples remain unknown. Based on the premise that compounds with similar activity profiles tend to share similar targets or MOA, we clustered the library activity profiles to identify overlap with the NCATS Pharmaceutical Collection to predict the MOAs of the DSNP/TCM substances. Overall, we highlight four significant bioactivity profiles (measured by p-values) as examples of this prediction. To assess broad cytotoxicity, we employed screening against a HepG2 cell line. In addition, transporter-mediated drug interactions are utilized in the characterization of DDIs using a P-glycoprotein (P-gp) assays. To profile potential P-gp activity, a differential cell viability was measured against two cell lines: a parental KB-3-1 human cervical adenocarcinoma cell line and the drug-resistant subline KB-8-5-11 that overexpresses P-gp.
To this end, we profiled both collections for potential CAR and/or PXR activity, employing a previously published 1536-well qHTS assay.
[1] […]
9; Read; Luminescence; ViewLux plate reader. […]
Background: Quantitative high-throughput screening tests each substance at several concentrations.

For assay [2], the target named is Cytochrome P450 2C19 (Homo sapiens) (UniProt P33261). Nature of the assay: qHTS for inhibitors of CYP2C19 against the NCATS DSHEA and TCM libraries (AID 1919974).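 Also: luminescence from luciferin released by CYP2C19 oxidation of a pro-luciferin substrate; potency is read from the fitted curve at half-maximal effect.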 The procedure, abridged:
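Luminescent P450-Glo readout. Enzyme plus pro-luciferin substrate in manufacturer buffer (typically 100 mM KPO4); 15 min RT preincubation; 1x NADPH regenerating system, 30-45 min RT in the dark; detection reagent 30 min.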

Assay [3] can be described thus: KB-3-1 P-gp reporter qHTS against the NCATS DSHEA and TCM libraries (AID 1919975). The procedure, abridged:
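KB-3-1 parental line, 1536-well qHTS: cells seeded, ~4 h attachment, pintool compound addition, ~72 h at 37C, then CellTiter-Glo, 30 min RT, luminescence. Concentration-response format.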

Assay [4] addresses Luciferin 4-monooxygenase (Photinus pyralis) (UniProt P08659). Put plainly: Primary firefly luciferase (FLuc) qHTS assay for identification of artifact compounds. (AID 1845220). Also: nearly all actives have a fitted effect of over 60% in size. An outline of the steps:
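D-luciferin and ATP (10 uM each, final) in Tris acetate buffer pH 7.6 were incubated with compounds for 15 min at room temperature. The reaction was started with 10 nM Photinus pyralis luciferase and luminescence read after 5 min. Percent inhibition was fitted to a 4-parameter Hill equation.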

For assay [5], the system named is Nanoluciferase (engineered Oplophorus gracilirostris luciferase). Put plainly: Primary Nanoluciferase (NLuc) qHTS assay for identification of artifact compounds. (AID 1845222). Also: series mostly up to about 54 µM. An outline of the steps:
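Diluted conditioned medium from NLuc-expressing S16 cells treated with compounds for 15 min at room temperature, then Nano-Glo substrate added; luminescence read after 5 min. Percent inhibition versus no-enzyme and DMSO controls fitted to 4-parameter Hill equation.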

Assay [6] in a line: Primary redox qHTS assay for identification of artifact compounds. (AID 1845223). An outline of the steps:
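Amplex Red (25 uM) and HRP (250 mU/mL) in HBSS, with compounds for 15 min, then 250 uM DTT for 30 min, room temperature, dark. Fluorescence 525/598 nm read; normalized to DMSO and 10 uM DA3003; Hill fit.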

Cytochrome P450 2D6 (Homo sapiens), sequence (P10635 whole entry, looked up): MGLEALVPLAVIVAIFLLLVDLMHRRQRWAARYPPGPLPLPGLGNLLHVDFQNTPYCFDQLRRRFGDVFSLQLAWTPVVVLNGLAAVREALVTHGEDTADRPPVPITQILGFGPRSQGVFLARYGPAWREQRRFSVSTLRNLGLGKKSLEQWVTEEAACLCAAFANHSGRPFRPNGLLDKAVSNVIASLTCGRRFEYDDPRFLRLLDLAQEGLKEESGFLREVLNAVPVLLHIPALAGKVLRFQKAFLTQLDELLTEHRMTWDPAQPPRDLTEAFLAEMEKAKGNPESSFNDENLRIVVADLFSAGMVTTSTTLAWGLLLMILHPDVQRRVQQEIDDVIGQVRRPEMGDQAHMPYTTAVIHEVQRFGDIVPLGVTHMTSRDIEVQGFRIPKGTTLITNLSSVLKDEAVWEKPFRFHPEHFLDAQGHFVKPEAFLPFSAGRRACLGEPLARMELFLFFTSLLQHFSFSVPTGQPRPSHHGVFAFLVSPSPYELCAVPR
Cytochrome P450 2C19 (Homo sapiens), sequence (P33261 whole entry, looked up): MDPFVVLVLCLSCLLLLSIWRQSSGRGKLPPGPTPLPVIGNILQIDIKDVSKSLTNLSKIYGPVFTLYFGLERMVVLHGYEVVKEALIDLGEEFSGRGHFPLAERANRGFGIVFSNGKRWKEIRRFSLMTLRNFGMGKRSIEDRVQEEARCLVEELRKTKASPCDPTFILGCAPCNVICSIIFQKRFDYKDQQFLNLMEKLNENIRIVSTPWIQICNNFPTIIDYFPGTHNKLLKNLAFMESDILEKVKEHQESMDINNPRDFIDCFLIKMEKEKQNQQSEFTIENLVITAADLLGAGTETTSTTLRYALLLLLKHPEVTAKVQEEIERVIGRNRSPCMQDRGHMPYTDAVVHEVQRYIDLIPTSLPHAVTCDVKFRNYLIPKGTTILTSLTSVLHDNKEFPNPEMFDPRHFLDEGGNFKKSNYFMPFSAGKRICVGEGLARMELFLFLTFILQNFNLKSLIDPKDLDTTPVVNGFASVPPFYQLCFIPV

In the case of `O=Cc1ccco1`, the compound was classed as inactive in assay [1] and in assay [3]. The Potency in assay [2] is 6.31 µM (active).
`C/C=C(\C)C(=O)O[C@H]1[C@H](OC(C)=O)[C@]2(CO)[C@H](O)[C@H](O)[C@]3(C)C(=CCC4[C@@]5(C)CC[C@H](O[C@@H]6O[C@H](C(=O)O)[C@@H](O)[C@H](O[C@@H]7OC[C@H](O)[C@H](O[C@@H]8OC[C@H](O)[C@H](O)[C@H]8O)[C@H]7O)[C@H]6O[C@@H]6O[C@H](CO)[C@@H](O)[C@H](O)[C@H]6O)C(C)(C)C5CC[C@]43C)[C@@H]2CC1(C)C` (stereo not given in full): the outcome in assay [4] was “inactive [at 11.6 µM]”. Further, in assay [5], the activity, negative = inhibition was 2.49% [at 11.6 µM]. In assay [6], the redox activity (% of DA3003) is 9.29% [at 11.5 µM].
With `C[C@@]12C[C@@H](c3ccoc3)OC(=O)C1CC[C@]1(C)[C@H]2[C@H]2C=C[C@]1(O)C(=O)O2` (stereo not given in full), the Potency result in assay [4] was “inactive”. For the same compound, the result in assay [5] and in assay [6] was inactive.
With `COC1CC(O[C@H]2CC[C@@]3(C)C(=CCC4C3C(O)[C@@H](O)[C@]3(C)[C@@H](C(C)=O)CC[C@]43O)C2)OC(C)C1OC1CC(OC)C(OC2OC(C)C(O)C(O)C2O)C(C)O1` (stereo not given in full), the outcome in assay [4] was “inactive [at 11.6 µM]”. Also, the activity, negative = inhibition in assay [5] is 4.68% [at 11.6 µM]. Further, the redox activity (% of DA3003) in assay [6] was 8.26% [at 11.5 µM].
Turning to `C1=C2CCCN[C@H]2[C@@H]2C[C@H]1[C@H]1CCCCN1C2`, the Potency result in assay [4] was “inactive”. Moreover, the result in assay [5] and in assay [6] was inactive.
Turning to `CCC(C)(OC(C)=O)C(=O)O[C@H]1[C@H](OC(C)=O)C[C@@H]2[C@@](C)([C@@H]3C[C@H]4C=CO[C@H]4O3)[C@H](C)C[C@H](OC(C)=O)[C@@]2(COC(C)=O)[C@@]12CO2` (stereo not given in full), the Potency entry in assay [4] is “inactive”. Moreover, the outcome in assay [5] and in assay [6] was inactive.
For `CC[C@H]1CN2CC[C@H]1C[C@H]2[C@H](O)c1ccnc2ccc(OC)cc12`, the Potency result in assay [4] was “inactive”. Also, the outcome in assay [5] and in assay [6] was inactive.
For `CC1=CC2/C=C(\C)CCC(O)C3OC(C)(C)OC3CC(=O)OC23C(=O)NC(CC(C)C)C3C1C` (stereo not given), the Potency result in assay [4] is “inactive”. The compound was classed as inactive in assay [5] and in assay [6].
As for `CC[C@H]1CN2CC[C@H]1C[C@@H]2[C@@H](O)c1ccnc2ccc(OC)cc12`, the Potency result in assay [4] is “inactive”. The compound was called inactive in assay [5] and in assay [6].
With `Cn1ncnc1COc1nn2c(-c3c(F)cccc3F)nnc2cc1C1CCC1`, in assay [4], the Potency entry is “inactive”. The compound was called inactive in assay [5] and in assay [6].
For the compound `C[C@@H]1C(=O)O[C@H]2[C@H](O)[C@@]34[C@@H]5OC(=O)[C@@]3(O[C@@H]3OC(=O)[C@@H](O)[C@@]34[C@H](C(C)(C)C)[C@H]5O)[C@@]12O`, the Potency entry in assay [4] is “inactive”. Further, the result in assay [5] and in assay [6] was inactive.
In the case of `OC1(c2ccc(Cl)cc2)c2ccccc2C2=NCCN21` (stereo not given), the Potency entry in assay [4] was “inactive”. The outcome in assay [5] and in assay [6] was inactive.
For the compound `COc1c(C(C)C)cc2c(c1O)[C@@]1(C(=O)O)CCCC(C)(C)C1CC2` (stereo not given in full), in assay [4], the Potency result is “inactive”. The result in assay [6] was inactive.
`C=C[C@H]1CN2CC[C@H]1C[C@@H]2[C@@H](O)c1ccnc2ccccc12`: the Potency entry in assay [4] is “inactive”. Also, the compound was classed as inactive in assay [5] and in assay [6].
Turning to `CC(C)=C1CC[C@]23CO[C@H](C2)[C@@](O)(C(=O)O)CCC13` (stereo not given in full), the Potency entry in assay [4] is “inactive”. Moreover, the result in assay [5] and in assay [6] was inactive.
As for `CN1CCC[C@@H]1Cc1c[nH]c2ccc(Nc3ncccc3[N+](=O)[O-])cc12`, the Potency result in assay [4] was “inactive”. Moreover, the compound was called inactive in assay [6].
In the case of `C/C=C(\C)C(=O)OC1CC2C(CC=C3CC(OC4CC(OC)C(OC5CC(OC)C(OC6OC(C)C(OC7OC(CO)C(O)C(O)C7O)C(OC)C6O)C(C)O5)C(C)O4)CCC32C)C2(O)CCC(C(C)=O)C12C` (stereo not given), in assay [4], the outcome was “inactive [at 11.6 µM]”. Also, the activity, negative = inhibition in assay [5] was 4.82% [at 11.6 µM]. For the same compound, the redox activity (% of DA3003) in assay [6] is 4.57% [at 11.5 µM].
Consider `CN[C@H]1[C@H](O)[C@H](O[C@@H]2[C@@H](O)[C@H](O[C@H]3O[C@H]([C@H](C)O)[C@@H](O)[C@H](O)[C@H]3N)[C@@H](N)C[C@H]2N)OC[C@@]1(C)O`, for which, in assay [4], the Potency entry was “inactive”. The result in assay [5] and in assay [6] was inactive.
Take `C=CC(C)(C)c1[nH]c2cccc3c2c1C[C@@H]1[C@@H]3[C@@H](OC(C)=O)[C@H](C)CN1C`: the Potency result in assay [4] is “inactive”. The result in assay [5] and in assay [6] was inactive.
